From article PMC4336329 (PLoS ONE, 2015) come the findings set out here.

Out of some 310,000 compounds screened, about 2,200 (0.71%) showed an effect of 50% or more. Effects have a minus sign here. The full list was thinned out, with strong results kept by preference.

human ether-à-go-go-related gene (hERG) potassium channel, sequence (Q12809 whole entry, looked up): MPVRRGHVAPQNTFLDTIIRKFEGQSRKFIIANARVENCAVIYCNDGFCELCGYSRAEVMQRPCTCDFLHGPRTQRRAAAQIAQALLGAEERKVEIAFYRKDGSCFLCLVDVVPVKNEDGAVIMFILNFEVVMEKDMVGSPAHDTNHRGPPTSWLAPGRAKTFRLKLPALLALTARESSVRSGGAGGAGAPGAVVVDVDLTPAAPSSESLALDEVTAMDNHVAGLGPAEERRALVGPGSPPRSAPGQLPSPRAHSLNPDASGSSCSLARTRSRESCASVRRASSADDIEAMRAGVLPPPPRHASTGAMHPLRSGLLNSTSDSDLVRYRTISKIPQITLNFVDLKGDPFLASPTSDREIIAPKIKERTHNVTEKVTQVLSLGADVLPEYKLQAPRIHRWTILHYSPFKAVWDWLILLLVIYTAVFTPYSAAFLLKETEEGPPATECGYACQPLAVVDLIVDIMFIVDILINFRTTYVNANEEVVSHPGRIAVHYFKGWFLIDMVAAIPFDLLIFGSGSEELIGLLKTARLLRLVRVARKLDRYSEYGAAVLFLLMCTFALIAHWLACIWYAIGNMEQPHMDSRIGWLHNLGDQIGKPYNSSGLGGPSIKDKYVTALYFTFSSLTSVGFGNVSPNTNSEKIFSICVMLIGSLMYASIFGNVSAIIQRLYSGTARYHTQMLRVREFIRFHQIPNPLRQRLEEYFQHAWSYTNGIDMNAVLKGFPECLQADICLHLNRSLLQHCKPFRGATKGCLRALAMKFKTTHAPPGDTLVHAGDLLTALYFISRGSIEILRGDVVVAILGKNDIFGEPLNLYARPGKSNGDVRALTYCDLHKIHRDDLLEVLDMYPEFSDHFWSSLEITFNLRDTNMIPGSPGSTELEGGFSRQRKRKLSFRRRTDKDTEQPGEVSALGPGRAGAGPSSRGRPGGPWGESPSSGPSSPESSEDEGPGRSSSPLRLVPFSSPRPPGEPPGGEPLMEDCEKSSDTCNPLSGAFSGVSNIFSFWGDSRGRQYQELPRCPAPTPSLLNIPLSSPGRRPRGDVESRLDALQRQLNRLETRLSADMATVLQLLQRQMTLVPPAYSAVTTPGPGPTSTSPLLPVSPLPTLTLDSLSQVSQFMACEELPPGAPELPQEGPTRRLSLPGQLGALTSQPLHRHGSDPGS

The assay addresses human ether-à-go-go-related gene (hERG) potassium channel (human, UniProt Q12809). Description: primary screen, population patch clamp on CHO cells stably expressing hERG; higher = less effect of the substance.
With `CCOC(=O)C(OC(=O)c1sc(=S)n(C)c1C)C(C)=O` (stereo not drawn), the “hERG current change (%, negative = inhibition) at 1uM” value is 18%. With `CCc1cc2c(NCCN3CCCCC3)ncnc2s1.Cl` the figure was -55.9%; with `COc1ccc(OCCN2CCN(C(=O)c3ccc(OC)c(OC)c3)CC2)cc1`, -35.6%.

As to `Cc1ccc(-c2nc(N3CCN(C)CC3)c3ccccc3n2)cc1.Cl`, the “hERG current change (%, negative = inhibition) at 1uM” value turned out to be 3.62%. With `Cc1cccc(-c2c3c(=O)n(C)c(=O)n(C)c3cn2-c2ccc(O)cc2)c1` the figure was 13.8%; with `CN1CCN(CCCC(=O)c2ccc(F)cc2)CC1.Cl`, -1.2%. In the case of `O=C(CN1CCN(c2ccc(F)cc2)CC1)Nc1ccc2c(c1)OCCO2`, the “hERG current change (%, negative = inhibition) at 1uM” value is reported as 14.1%. With `O=C(OCc1cnc(Cl)s1)c1cccc(Cl)c1` the figure was -5.8%; with `COc1cccc(C(=O)N2CCN(CCCc3ccccc3)CC2)c1OC.O=C(O)C(=O)O`, -4.87%; with `Cc1ccc(OC(F)F)c(NC(=O)Nc2ccc3c(c2)OCO3)c1`, 19.9%. With `O=C(CCN1CCN(Cc2ccccc2)CC1)Nc1cccc(Cl)c1` the figure was -45%; with `O=S(=O)(c1ccccc1)N(CC(O)COc1ccccc1)c1ccccc1` (stereo not drawn), 7.47%; with `Cc1cccc(NC(=S)N/N=C/c2ccc([N+](=O)[O-])s2)c1`, 11.2%. For the molecule `OC(COC(c1ccc(Cl)cc1)c1ccc(Cl)cc1)CN1CCCC1` (stereo not drawn), the “hERG current change (%, negative = inhibition) at 1uM” value is -75.2%. In the case of `COc1ccc(CCn2c(=N)c(C(=O)NCCN3CCOCC3)cc3c(=O)n4cccc(C)c4nc32)cc1OC` it was -44.4%; in that of `COc1ccc(COC(=O)c2ccc(C)c(S(=O)(=O)N3CCOCC3)c2)cc1F`, 16%. In the case of `COc1ccc(S(=O)(=O)N2CCC(Nc3ccccc3Cl)CC2)cc1` it was 28.1%; in that of `Cc1c(CCOC(=O)CC23CC4CC(CC(C4)C2)C3)sc[n+]1CC(=O)c1ccccc1.[Br-]`, -6.04%; in that of `O=C(c1ccc(Cl)cc1)C1CCCN(C2CCSCC2)C1` (stereo not drawn), -63.4%.

Regarding `COC(C(=O)Nc1ccc(S(=O)(=O)Nc2ccc(C)c(C)c2)cc1)c1ccccc1` (stereo not drawn), the “hERG current change (%, negative = inhibition) at 1uM” value was 1.3%. For the molecule `CCC1CCCCN1C(=O)c1sc2nc(C)nc(N(CC)CC)c2c1C` (stereo not drawn), the “hERG current change (%, negative = inhibition) at 1uM” value came out at 5.72%.

Consider `CCOC(=O)C1(CC2CCCCO2)CCN(Cc2nccn2-c2cccc(C)c2)CC1` (stereo not drawn), for which the “hERG current change (%, negative = inhibition) at 1uM” value was -1.48%.

As for `COc1ccc(CCN(C)CC(O)COC(c2ccc(F)cc2)c2ccc(F)cc2)cc1OC` (stereo not drawn), the “hERG current change (%, negative = inhibition) at 1uM” value is -79.9%. `COc1ccc(Nc2nc(N)nc(CN3CCc4ccccc4C3)n2)cc1`: the “hERG current change (%, negative = inhibition) at 1uM” value is listed as -23.3%. Regarding `COc1cccc(-n2c(SCC(=O)Nc3nccs3)nnc2-c2ccoc2C)c1`, the “hERG current change (%, negative = inhibition) at 1uM” value is on record as -84.6%. Consider `COc1cccc(N2CCN(C(=O)CC(NC(=O)c3ccccc3)c3ccccc3)CC2)c1` (stereo not drawn), for which the “hERG current change (%, negative = inhibition) at 1uM” value amounted to -27%.

With `C/C(=N/NC(=O)Cc1ccccc1)c1ccc(C)s1`, the “hERG current change (%, negative = inhibition) at 1uM” value was 11.5%.

Regarding `COc1cc(OC)c2nc(C)c3c(c2c1)N(c1ccc(O)cc1)CC3`, the “hERG current change (%, negative = inhibition) at 1uM” value is listed as -57.2%. In the case of `O=c1nc2ccccc2c2n1CC(CN1CCN(c3ccc(F)cc3)CC1)N2` (stereo not drawn) it was -65.6%; in that of `Cn1c(SCC(=O)NCCc2ccccc2)ncc(C(=O)Nc2ccc(F)cc2)c1=O`, 12.5%; in that of `Cc1ccc(C(=O)c2c3ccc(C(F)(F)F)cc3[n+]([O-])n2CCC[NH3+])cc1.O=C([O-])C(F)(F)F`, -64.4%. With `CCOc1ccc(C(=O)CCC(=O)N(CC)CC(=O)NCc2ccc(Cl)cc2)cc1` the figure was -8.36%. With `CC(=O)N1CCN(C(=O)c2ccc(OC3CCN(CCc4ccccc4)CC3)cc2)CC1` the figure was 14.6%. Turning to `O=C(O)C(Oc1ccc2c(-c3ccccc3)cc(=O)oc2c1)c1ccccc1` (stereo not drawn), the “hERG current change (%, negative = inhibition) at 1uM” value is 9.07%. As for `O=C(CCNC(=O)c1ccccc1Cl)NCC1CCCO1` (stereo not drawn), the “hERG current change (%, negative = inhibition) at 1uM” value stood at -9.04%.

As for `CCCCCCCCOC(=O)c1nc(Cl)c(Cl)c(N)c1Cl`, the “hERG current change (%, negative = inhibition) at 1uM” value is given as -64.4%.

In the case of `Clc1ccc2[nH]c3c(NCC4CCCO4)ncnc3c2c1` (stereo not drawn), the “hERG current change (%, negative = inhibition) at 1uM” value stood at -3.05%. With `COc1ccc(C2CCCN2C(=S)Nc2cccc(Cl)c2C)cc1OC` (stereo not drawn) the figure was 2.08%; with `NC(=O)c1ccc(NC(=O)CCCNC(=O)c2ccc(Cl)cc2)cc1`, 16.6%. In the case of `CC(C)C(c1nnnn1Cc1ccccc1)N(CCCO)Cc1cc2cc3c(cc2[nH]c1=O)OCO3` (stereo not drawn) it was 10.4%; in that of `N=c1n(CCOc2ccccc2)c2ccccc2n1CCN1CCOCC1`, -10%; in that of `O=C(NCCS(=O)(=O)NCc1ccccn1)c1ccccc1`, 8.81%. In the case of `OCCC1CN(Cc2cnc(-c3ccc(Cl)cc3)nc2)CCN1C1CCCC1` (stereo not drawn) it was -62%; in that of `O=C(c1cc(-c2ccncc2)nc2ccc(Br)cc12)N1CCN(c2ccccn2)CC1`, -9.18%; in that of `CCN(CC)CCNCc1ccc(Br)cc1OCC(=O)NCc1ccccc1.Cl`, -7.7%.
